Measured values published in PubChem BioAssay (NCI).
Compounds without any hit were thinned out: in the full panel of roughly 83,000, 20% have a hit.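 In brief: 96-well plates, 48 h treatment, single concentration, percent growth endpoint.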 A number with no mark means an inactive call. Calls of active or inactive are those of the source. The calls were made as follows: active = growth percent below 10; inactive = the rest.

Test system: MDA-MB-468 breast
Test: NCI-60 one-dose screen, 48 h (100 = growth as untreated, 0 = no growth, -100 = all killed)
Conditions: 10 µM unless noted

SMILES	growth
COc1ccc(-c2conc2-c2ccccc2)cc1	-4.68% (active)
O=C(Nc1ccc(F)cc1)Nc1ccccc1CNc1nc(Nc2ccc(OCCN3CCCC3)cc2)ncc1Cl	-44.1% (active)
FC(F)(F)c1cccc(Oc2ccc(Nc3ncnc4ccc(OCCCN5CCOCC5)cc34)cc2Cl)c1	5.72% (active)
COC(=O)c1nc(-c2ccccc2)oc1S(=O)(=O)N(C)CCO	6.31% (active)
CCOC(=O)c1c(Nc2ccccc2)nn2c(-c3cccs3)ccnc12	73.3%
C=CCNC(=S)N/C=C(/C(=O)c1ccccc1)c1ccccc1	102%
O=C(/C=C/c1cccc(O)c1)c1ccccc1O	85%
COc1ccc(-c2nc(Nc3nc4ccccc4[nH]3)nc(N)c2C#N)cc1	121%
CC(=O)Nc1ccc(Cl)cc1Cl	90.1%
CCOC(=O)/C(=C\c1ccc(-c2ccccc2)cc1)C(C)=O	95%
CCN(CC)S(=O)(=O)c1ccc(NC(=O)CSc2nnc(C)n2-c2ccccc2)cc1	90.6%
O=C(CCn1cnc2c(cc(-c3ccccc3)n2-c2ccccc2)c1=O)Nc1ccc(F)cc1	78%
O=P(O)(O)OC1C(OP(=O)(O)O)C(OP(=O)(O)O)C(OP(=O)(O)O)C(OP(=O)(O)O)C1OP(=O)(O)O.[Cu+2] (stereo not given)	85.8%
Cc1oc2nc[nH]c(=O)c2c1C(=O)/C=C/c1ccc(Cl)cc1Cl	86.7%
COc1cc(C(=O)/C=C/c2c[nH]c3ccccc23)cc(OC)c1OC	-5.45% (active)
CC(=O)OCC1CCCO1 (stereo not given)	105%
CCCCCC(C)(O)C(C(=O)O)c1ccccc1 (stereo not given)	108%
O=C(/C=C(O)/C=C/c1ccc(SC(F)(F)F)cc1)/C=C/c1ccc(SC(F)(F)F)cc1	100%
CCCCCCCCCOc1c(OC)cc(C2CC(=O)Nc3c2c(C)nn3-c2nc3ccccc3[nH]2)cc1OC (stereo not given)	-55.6% (active)
CCN(CCNc1ccc(C)c2sc3cc(Cl)ccc3c(=O)c12)CC(C)(C)O	-19.3% (active)

SMILES	growth
Nc1c(C(=O)Nc2cccc(Br)c2)sc2nc3c(cc12)C(=O)CCC3	32.1%
CCCOC(=O)Nc1nc2ccc(SCC)cc2s1	46.2%
NC1(N)C=CC2=C(C=C1)C1(N)C3=C(C=CC(N)(N)C=C3)N2C2(N)C3=C(C=CC(N)(N)C=C3)N1C1=C2C=CC(N)(N)C=C1	72.3%
COc1cc(C2CC(=O)Nc3c2c(C)nn3-c2nc3ccccc3[nH]2)cc2c1OCC(=O)N2 (stereo not given)	57.1%
Cn1ccnc1C(=O)/C=C/c1ccc(CC(=O)Nc2cc(F)c(F)c(F)c2)cc1	-23.4% (active)
Clc1cc(Cl)cc(Nc2ccc3cc(OCCCN4CCOCC4)ccc3n2)c1	40.9%
Cc1ccc(Nc2cc(N)nc(N)n2)cc1	92.2%
CCCCCC(=O)N(CCCC)CCCC	97.8%
N#Cc1nc(-c2ccccc2)oc1S(=O)(=O)N1CCOCC1	71.2%
O=C(C(=O)N1CCOCC1)c1cn(CCCn2cc(C(=O)C(=O)N3CCOCC3)c3ccccc32)c2ccccc12	109%
O=[N+]([O-])c1ccc2c(c1)Cc1ccccc1-2	84.1%
Fc1ccc(CNc2c3ccccc3nc3ccccc23)cc1F	-10.7% (active)
NS(=O)(=O)c1ccc(Nc2nc(N/N=C/c3ccc(Cl)cc3)nc(Nc3ccccc3)n2)cc1	66.6%
CC1=C(C(=O)c2ccccc2)C(c2ccc3c(c2)OCO3)NC(=S)N1 (stereo not given)	54.3%
CCOC(=O)C1=C(COCCN)NC(C)=C(C(=O)OC)C1c1ccccc1Cl (stereo not given)	17%
CCC(C)N(CCNc1cc(OC)cc2cccnc12)CCC(C)C (stereo not given)	-24.8% (active)
Nc1nc(N)c(N=Nc2ccc(C(=O)O)cc2)c(N)n1	114%
COc1ccc(-n2c(=O)n(-c3ccc(-c4nc5ccc(F)cc5s4)cc3)c(=O)c3cccnc32)cc1	121%
COc1ccccc1C(=O)Nc1cccc(NC(=O)c2ccoc2C)c1	14%
N#Cc1c(N)nn(C(=O)c2ccc(NC(=O)c3ccccn3)cc2)c1-c1ccc(Cl)cc1	-29.3% (active)
